From PubChem BioAssay
A selection: hits, their analogues and other compounds. The true share with any hit is near 15%.
DT40 TDP1 CPT: qHTS for Inhibitors of human tyrosyl-DNA phosphodiesterase 1 (TDP1): qHTS in cells in presence of CPT. Potency, µM (doses to about 46.2 µM), for inactives: top-dose activity change, negative = growth inhibition, actives largely listed as inhibitors. chicken DT40 Tdp1-/-;hTDP1 cells + 20 nM CPT, ATP luminescence, 48 h. 12% of 420,000 active; also: nearly all actives have a fitted effect of over 55% in size
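Chicken DT40 Tdp1-/- cells stably complemented with human TDP1 were seeded at 400 cells/well in medium containing 20 nM camptothecin, exposed to pin-transferred compounds, and grown at 37 °C for at least 48 hr. Viability was read as ATP luminescence.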
ELG1 DNA repair: qHTS screen for small molecules that inhibit ELG1-dependent DNA repair in human embryonic kidney (HEK293T) cells expressing luciferase-tagged ELG1; AID 504467, 2011; HEK293T ELG1-luciferase reporter, luminescence, 16 h; DNA damage induced by 5-fluorouridine; Potency, µM (top dose mostly 46.1 µM), without a hit: top-dose activity change, negative = inhibition, most hits filed as inhibitors; 2.3% of 330,000 active; also: nearly all actives have a fitted effect of over 55% in size
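Quantitative HTS, concentration-response format. 2,000 cells/well co-treated with 5-fluorouridine and compound, 16 hr in 5% CO2 at 37 °C; ONE-Glo luminescence read after 30 min.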
RORg inh: qHTS for inhibitors of ROR gamma transcriptional activity; Nuclear receptor ROR-gamma (Mus musculus), P51450; Potency, µM (series often up to 53.6 µM), for inactives: top-dose activity change, negative = inhibition, usual class: inhibitors; 5.4% of 310,000 active; Drosophila S2 Gal4-RORgamma UAS-luciferase reporter, 20 h; AID 2551, 2010; also: nearly all actives have a fitted effect of over 60% in size
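Luminescence from a UAS-regulated Photinus luciferase reporter in stably transfected Drosophila Schneider cells is measured; decreased signal marks ROR gamma inhibition. Fusion expression is induced by 700 uM copper sulfate for 20 hr.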
Gal4-VP16 FLuc: VP16 counterscreen qHTS for inhibitors of ROR gamma transcriptional activity. Drosophila S2 Gal4-VP16 UAS-luciferase, luminescence, 20 h. 3.5% of 310,000 active. AID 2546, 2010. Potency, µM (doses to about 53.6 µM), inactives show at the highest dose activity, negative = inhibition, actives largely listed as inhibitors;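 also: Gal4-VP16 expression switched on by copper sulfate through the metallothionein promoter; nearly all actives have a fitted effect of over 50% in size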
12-LOX inh: Primary qHTS assay for inhibitors of human arachidonate 12S-lipoxygenase (ALOX12): Round 2; purified 12hLO, xylenol orange hydroperoxide absorbance; Polyunsaturated fatty acid lipoxygenase ALOX12 (Homo sapiens), P18054; 1.1% of 580,000 active; Potency, µM (doses to about 108 µM), inactives show at the highest dose activity change, negative = inhibition, actives largely listed as inhibitors; AID 1671190, 2021
Target sequence (P18054 whole entry, looked up): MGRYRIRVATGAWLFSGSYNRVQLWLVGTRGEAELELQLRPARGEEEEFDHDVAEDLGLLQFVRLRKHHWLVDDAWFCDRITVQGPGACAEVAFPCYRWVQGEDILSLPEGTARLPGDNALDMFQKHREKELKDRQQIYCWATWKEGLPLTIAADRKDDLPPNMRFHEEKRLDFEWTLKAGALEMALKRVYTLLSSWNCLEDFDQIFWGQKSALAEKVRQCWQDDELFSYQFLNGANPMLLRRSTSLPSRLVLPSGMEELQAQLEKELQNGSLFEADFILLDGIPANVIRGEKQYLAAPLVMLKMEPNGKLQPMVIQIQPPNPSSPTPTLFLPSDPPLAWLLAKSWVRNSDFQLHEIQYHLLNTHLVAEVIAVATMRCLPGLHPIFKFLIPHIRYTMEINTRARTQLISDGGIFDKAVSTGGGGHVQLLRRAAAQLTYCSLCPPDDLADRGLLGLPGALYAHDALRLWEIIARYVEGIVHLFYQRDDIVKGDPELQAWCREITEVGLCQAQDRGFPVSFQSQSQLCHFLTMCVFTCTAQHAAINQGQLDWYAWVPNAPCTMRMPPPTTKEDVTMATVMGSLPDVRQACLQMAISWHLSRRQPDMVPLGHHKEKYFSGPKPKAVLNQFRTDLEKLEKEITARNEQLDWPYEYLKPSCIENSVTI
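Hydroperoxide product was detected by ferrous iron/xylenol orange as the 573 to 405 nm absorbance ratio. Arachidonic acid at 40 uM (final) was turned over for 30 min at room temperature by 150 nM human 12hLO, pH 7.0 Hepes buffer, after 15 min compound preincubation.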
DT40 TDP1 no CPT: qHTS for Inhibitors of human tyrosyl-DNA phosphodiesterase 1 (TDP1): qHTS in cells in absence of CPT | DT40 Tdp1-/- hTDP1 cells, no CPT, ATP luminescence, 48 h | Potency, µM (highest dose often 46.2 µM), without a hit: at the top dose activity change, negative = growth inhibition, most hits filed as inhibitors | 15% of 420,000 active | AID 686978, 2013; also: nearly all actives have a fitted effect of over 55% in size
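Readout: luminescence from CellTiter-Glo after 30 min in the dark at RT. Cells: DT40 Tdp1-/- with stable hTDP1, 400/well. Exposure: compounds alone, ≥48 hr, 37 °C.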
* = called active by the depositor; i = inactive; ? = inconclusive; . = not tested or not shown; [ ] = another dose, or the depositor's remark. Calls follow the shape of the dose curve; as a rule, active = well fitted curve in the direction sought with a large enough effect; inconclusive = small, poorly fitted or top-dose-only effect, or another doubt; inactive = no such curve, though single readings can be large; an effect the other way counts as inactive or inconclusive. % is scaled to controls: 0 for no effect and ±100 for the full control effect; potency is read from the fitted curve at half-maximal effect.

SMILES | DT40 TDP1 CPT | ELG1 DNA repair | RORg inh | Gal4-VP16 FLuc | 12-LOX inh | DT40 TDP1 no CPT
COc1ccc(-c2cc(NC=O)c3ncc(-c4cccc(C(F)(F)F)c4)n3c2)cc1OC | 23.1µM* | . | . | . | ? | 20.6µM*
CCCc1nc(SCC(=O)Nc2nnc(SCC)s2)c2c(=O)n(C)c(=O)n(C)c2n1 | 4.11µM* | 13.6% | -4.3% | 0.8% | 17.3% | 2.91µM*
CC(C)N1C(=O)S/C(=C/c2cccnc2)C1=O | -25.1% | ? | -15.7% | 15.7% | -10.5% | -29.5%
Nc1ccc[n+](CC(=O)c2ccc(F)cc2)c1 | 14.1µM* | . | . | . | . | 10µM*
O=C(C1CCN(c2cnn(Cc3ccccc3)c(=O)c2)C1)N1CCCC1 (configuration not stated) | . | . | . | . | 14.3% | .
CCc1ccc(NS(=O)(=O)c2ccc(C(=O)N(C)C)s2)cc1 | 18.4µM* | . | . | . | -19.3% | 14.6µM*
S=c1[nH]nc(CCc2ccccc2)n1-c1ccccc1 | -1.2% | 16.3% | 5.62µM* | 11.2µM* | ? | -12.3%
O=C(c1cc(C2CC2)nc2onc(C3CCCNC3)c12)N1CCCCC1 (configuration not stated) | . | . | . | . | 1.7%[6.33 µM] | .
CC1=NN(c2ccccc2)C(=O)/C1=C/C=C/c1ccc(N(C)C)cc1 | 23.1µM* | 0.4% | -11.7% | -11.5% | -1.3% | 23.1µM*
S=C(NCCc1ccccc1)Nc1cnc2ccccc2c1 | -0.9% | ? | -99.6% | ? | -26.3% | ?
COCc1noc([C@@H]2CN(S(=O)(=O)Cc3ccc(F)cc3)C[C@H]2C(N)=O)n1 | . | . | . | . | 41.9% | .
Cc1cc(C)nc(N/N=C2/CCCC/C2=C\c2ccccc2)n1 | 2.06µM* | 2.31µM* | 1.41µM* | 10µM* | i | 1.16µM*
O=C(N/N=C/c1c(Cl)nc2ccccn2c1=O)c1cccnc1 | ? | 15.6% | 1.3% | -0.2% | 3.16µM* | ?
CCc1ccc(-n2c(=O)c3ccccc3n(CC(=O)C(C)(C)C)c2=O)cc1 | ? | -17.3% | 10.6% | -7.7% | -16.0% | 18.4µM*
C=CCn1c(-c2ccc(OC)cc2)csc1=Nc1c(C)n(C)n(-c2ccccc2)c1=O | 20.6µM* | 20.6µM* | 30.0% | 0.9% | -13.5% | 20.6µM*
CCn1c(SCC(=O)NCc2ccc(C)cc2)nnc1-c1cccs1 | . | . | . | . | -7.4% | .
Cc1ccc(-c2cccc(C(=O)NCCc3ccccc3)n2)c2ccccc12 | 25.9µM* | 15.7% | 4.5% | 22.9% | -6.6% | 16.4µM*
O=C(C[n+]1ccc2ccccc2c1)c1ccc(O)c(O)c1 | -4.4% | . | . | . | . | -23.6%
COc1ccc(-c2cc(C[C@H]3CNCC[C@H]3CC(=O)NCc3ccccc3OC)no2)cc1 | . | . | . | . | -1.5% | .
Cc1cccnc1C1=NOC(Cc2ccccc2)C(=O)N1C (configuration not stated) | -11.3% | . | . | . | 12.3% | -20.0%
CCOC(=O)N1CCC(NC(=O)CCc2c(C)nc3c(c(C)nn3C(C)(C)C)c2C)CC1 | ? | ? | ? | ? | -25.8% | ?
CCNc1nc(-c2ccc(Cl)cc2)cs1 | ? | ? | ? | ? | -27.3% | -29.3%
NC(N)=NCC(O)CN(c1ccccc1)c1ccccc1 (configuration not stated) | ? | -23.7% | -5.7% | 8.0% | ? | 14.6µM*
CCc1ccc(NC(=O)C(=O)NCCN2CCN(Cc3ccc([N+](=O)[O-])cc3)CC2)cc1 | 10.3µM* | -15.2% | 40.2% | -16.5% | -21.5% | 9.2µM*
COCCNc1c2c(nc3c(-c4ccccc4)c(C)nn13)CCCC2 | 15.8µM* | ? | ? | -2.4% | 21.2% | ?
SMILES | DT40 TDP1 CPT | ELG1 DNA repair | RORg inh | Gal4-VP16 FLuc | 12-LOX inh | DT40 TDP1 no CPT
NC(N)=NS(=O)(=O)c1ccc(NC(=S)NC(=O)/C=C/c2ccc(F)cc2)cc1 | -13.0% | 14.5% | -23.8% | 10.0% | 0.9% | -0.6%
CCOc1ccccc1NC(=O)C1CCCN1S(=O)(=O)c1ccc2nc(-c3ccccc3)[nH]c2c1 (configuration not stated) | 10.3µM* | . | . | . | -4.1% | 6.51µM*
CCc1ccc(N2C(=O)N(CC(=O)NC(C)CC)c3ccccc3S2(=O)=O)cc1 (configuration not stated) | . | . | . | . | 6.2% | .
COc1ccccc1OC(C)C(=O)c1ccc(Cl)cc1 (configuration not stated) | . | . | . | . | -1.2% | .
CCc1ccc(NS(=O)(=O)c2ccc(OC)c(C)c2)cc1 | ? | -2.1% | -44.4% | ? | -8.8% | 23.1µM*
CC[n+]1c(C)ccc2ccccc21 | . | . | . | . | 15.8µM* | .
COc1cccc(-c2nnc3sc(-c4ccccc4)nn23)c1 | ? | 2.9% | 8.5%[10 µM] | 1.9% | -29.4% | 23.1µM*
COc1cccc(N2CCN(C(=O)C3CCCN(c4ncnc5c4nc4n5CCCCC4)C3)CC2)c1 (configuration not stated) | 16.4µM* | 3.26µM* | 42.7% | -3.2% | 7.5% | ?
CCCS(=O)(=O)N1CCC(N2CCCC(C(=O)N3CCOCC3)C2)CC1 (configuration not stated) | . | . | . | . | 52.4% | .
Cc1ccc2sc(N(Cc3cccnc3)C(=O)CCS(=O)(=O)c3ccccc3)nc2c1C | 5.8µM* | . | . | . | ? | 6.51µM*
Cc1cc(C)cc(NC(=O)Cn2c(=O)oc3cc(S(=O)(=O)N4CCCC4)ccc32)c1 | ? | . | . | . | -15.0% | 20.6µM*
Cn1c(=O)c2cc(NC(=S)NC3CC3)ccc2n1Cc1ccccc1 | -32.2% | . | . | . | ? | -21.0%
C/C(Cl)=C/C[N+]1(CC#Cc2cccc3ccccc23)CCOCC1 | . | . | . | . | -1.0% | .
O=C(c1ccc(F)cc1)N1CCN(c2cc(N3CCCCC3)c(F)cc2[N+](=O)[O-])CC1 | ? | -25.4% | ? | ? | 3.7% | ?
CCCCCCCCCC(=O)OCC | . | . | . | . | 12.7%[176 µM] | .
